Source: PubChem BioAssay AID624086 (Broad Institute, 2012)
The source made the active and inactive calls.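 How the source made its calls: active means fitted half-maximal effect concentration at or below the top concentration tested; inactive means the rest.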

Experiment: TCF/LEF luciferase signal increase in HEK293T – cell-based, firefly luciferase, dry powder, orthogonal assay for GSK3b inhibitor project, dose response (AID 624086)
Settings: HEK293T TCF/LEF firefly luciferase reporter, 24 h; series mostly up to 26 µM

outcome, inactive:
O/N=C/c1cn(-c2ccccc2)nc1-c1ccc(Cl)cc1
Cc1[nH]nc2c1C(c1ccc(C#N)cc1)C1=C(CC(C)(C)CC1=O)N2 (configuration not stated)
COc1ccccc1C1C(C(C)=O)=C(C)Nc2n[nH]c(C)c21 (configuration not stated)
O/N=C/c1cn(-c2ccccc2)nc1-c1ccc(F)cc1
Cc1[nH]nc2c1C(c1cccc(F)c1)C1=C(CC(C)(C)CC1=O)N2 (configuration not stated)
Cc1ccc(-c2nn(-c3ccccc3)cc2/C=N/O)cc1
COc1ccc(C2C3=C(CC(C)(C)CC3=O)Nc3n[nH]c(C)c32)cc1 (configuration not stated)
CC1(C)CC(=O)C2=C(C1)Nc1n[nH]c(C(F)(F)F)c1C2c1ccc(F)cc1C(F)(F)F (configuration not stated)
Cc1[nH]nc2c1C(c1ccc3c(c1)OCO3)C1=C(CC(C)(C)CC1=O)N2 (configuration not stated)
COc1cccc(C2C3=C(CC(C)(C)CC3=O)Nc3n[nH]c(C)c32)c1 (configuration not stated)
COc1ccccc1C1C2=C(CCCC2=O)Nc2n[nH]c(C)c21 (configuration not stated)
CC1(C)CC(=O)C2=C(C1)Nc1n[nH]c(C(F)(F)F)c1C2c1c(F)cccc1F (configuration not stated)
Cc1[nH]nc2c1C(c1cccs1)C1C(=O)CC(C)(C)CC1=N2 (configuration not stated)
COc1ccccc1-c1c2c(nc3n[nH]c(C)c13)CCC2=O
COc1ccccc1C1C2=C(CC3(CCCCC3)CC2=O)Nc2n[nH]c(C)c21 (configuration not stated)
COc1ccc(-c2nn(-c3ccccc3)cc2C(=O)N(C)C)cc1
Cc1[nH]nc2c1C(c1ccc(Br)cn1)C1=C(CC(C)(C)CC1=O)N2 (configuration not stated)
CC1(C)CC(=O)C2=C(C1)Nc1n[nH]c(C(F)(F)F)c1C2c1cc(F)ccc1F (configuration not stated)
O/N=C/c1cn(-c2ccccc2)nc1-c1ccc2c(c1)OCCO2
Cc1[nH]nc2c1[C@@H](c1cccs1)C1=C(CC(C)(C)CC1=O)N2
CC1(C)CC(=O)C2=C(C1)Nc1n[nH]c(C(F)(F)F)c1C2c1cc(F)ccc1C(F)(F)F (configuration not stated)
COc1ccccc1C1C2=C(CC(C)(C)CC2=O)Nc2n[nH]c(C(C)(C)C)c21 (configuration not stated)
Cc1cccc(C2C3=C(CC(C)(C)CC3=O)Nc3n[nH]c(C)c32)c1 (configuration not stated)
Cc1[nH]nc2c1C(c1cccnc1)C1=C(CC(C)(C)CC1=O)N2 (configuration not stated)
Cc1[nH]nc2c1C(c1ccccn1)C1=C(CC(C)(C)CC1=O)N2 (configuration not stated)
Cc1[nH]nc2c1C(C1CCCCC1)C1=C(CC(C)(C)CC1=O)N2 (configuration not stated)
Cc1ccc(C2C3=C(CC(C)(C)CC3=O)Nc3n[nH]c(C)c32)cc1 (configuration not stated)
Cc1[nH]nc2c1[C@H](c1ccccc1C(F)(F)F)C1=C(CC(C)(C)CC1=O)N2
Cc1[nH]nc2nc3c(c(-c4ccccc4)c12)C(=O)CC(C)(C)C3
CC(C)c1ccc(-c2nn(-c3ccccc3)cc2/C=N/O)cc1
Cc1[nH]nc2c1C(c1ccc(Cl)cc1)C1=C(CC(C)(C)CC1=O)N2 (configuration not stated)
Cc1[nH]nc2nc3c(c(-c4cccs4)c12)C(=O)CC(C)(C)C3
